23 sequences from paper PMC7819943, “Rice protein-binding microarrays: a tool to detect cis-acting elements near promoter regions in rice” can be followed below.

In all, about 68,000 sequences were measured (“fluorescence intensity (a.u.)”: median about 9,100, highest 2% from about 16,000 on). Only a selection was taken, and the highest values are over-represented in it overall.

Chain of OsWRKY34 (Q0JBA9 entry or part of it): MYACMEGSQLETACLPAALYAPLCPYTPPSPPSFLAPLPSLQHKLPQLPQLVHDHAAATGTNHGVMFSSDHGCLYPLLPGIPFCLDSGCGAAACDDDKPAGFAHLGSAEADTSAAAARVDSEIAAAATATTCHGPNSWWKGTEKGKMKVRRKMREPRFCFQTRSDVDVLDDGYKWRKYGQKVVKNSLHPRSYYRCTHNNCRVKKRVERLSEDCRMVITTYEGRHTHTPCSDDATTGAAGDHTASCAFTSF

The target in this experiment is OsWRKY34 (Oryza sativa, UniProt Q0JBA9 1-250). Put plainly: protein-binding microarray (RPBM); PBS, 2% BSA, 51.3 ng/ul salmon testes DNA, 50 uM zinc acetate, 200 nM TF, 25 C, 1 h; high values mean tight binding. The following applies: protein: recombinant; tags: N-terminal polyhistidine and DsRed monomer fusion (pET32a); label: CyDye5-dUTP incorporated in the synthesized complementary strand; 3' TTTTT single-stranded linker to array surface; dsDNA, one strand shown. The method in brief:
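An Axon 4000B scanner gave the binding signal as per-feature fluorescence intensity in arbitrary units. This followed washing of a custom Agilent array that had been incubated for 1 h at 25 °C with 200 nM protein in PBS, 2% BSA, salmon testes DNA and 50 µM zinc acetate. The proteins were transcription factors fused at the N-terminus to polyhistidine and DsRed, expressed in E. coli BL21-CodonPlus and purified on Ni–NTA.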
Consider “AAAATGTTGTTTTTTTCTTCACTTTTGTTTTCCTTTTTTTCGGAGTCACCTAGTGCAG”, for which the binding signal was 9300 fluorescence intensity (a.u.). Take “TGACTTTTTCTCACATGTTTGACCATTCGTCTTATTAAAACGGAGTCACCTAGTGCAG”: the binding signal is 12500 fluorescence intensity (a.u.). Next, “GATAGTGTCCCACGCATGCGTCCACGAGTCCTCGACGCAACGGAGTCACCTAGTGCAG”: 9120 fluorescence intensity (a.u.); “GCTCTCTTTCCGCTTCTACCCTCGTCACGTCCACGAAATCCGGAGTCACCTAGTGCAG”: 14900 fluorescence intensity (a.u.). Next, “CCCGTCAACGCCACCTCACCGTTGACGTTGCCACTCTCTTCGGAGTCACCTAGTGCAG”: 16800 fluorescence intensity (a.u.). For “CCGGTATTGATGTGTTCCCCAAGCCAAAAAAAAAAAGAAGCGGAGTCACCTAGTGCAG”, the binding signal is 64800 fluorescence intensity (a.u.).

“TCGTCGGCGTCGCGTTCACGGCCGCCGTGGCCGTGGCCGTCGGAGTCACCTAGTGCAG”: the binding signal was 16500 fluorescence intensity (a.u.). The result for “GTGTGGGGCTTTTAACTTTTTGTCACTTTTAAATTTTAAACGGAGTCACCTAGTGCAG” reads 21300 fluorescence intensity (a.u.); that for “GGCTCGTGCACCTGCTCTCGTCTTTTCCACCGCTTTTTTTCGGAGTCACCTAGTGCAG”, 16800 fluorescence intensity (a.u.); that for “CGGTGTTGGGATCGGGTTTGGAGGTGGTAAGGGTGGTGGTCGGAGTCACCTAGTGCAG”, 10600 fluorescence intensity (a.u.). The result for “ACGTTGTTTGTGTCACGCTTCTCAAATCCCTTGGTGTTCTCGGAGTCACCTAGTGCAG” reads 11700 fluorescence intensity (a.u.); that for “CAGCAGATTGCCCATCTCTCGTTGTACTGCCAATCTCTCCCGGAGTCACCTAGTGCAG”, 9530 fluorescence intensity (a.u.); that for “TGGTTATGTGCCACAAATCATATATGCAATTTTGACTATACGGAGTCACCTAGTGCAG”, 9270 fluorescence intensity (a.u.). Next, “GTGGTGGAGGAGGAGGAGGAGGATGAGGAGGAAGCGGCTGCGGAGTCACCTAGTGCAG”: 8570 fluorescence intensity (a.u.); “GTATTATGGGTGGAGGCGGGCGGCTGAGCTGTTCCTGGGCCGGAGTCACCTAGTGCAG”: 8880 fluorescence intensity (a.u.); “CTGCTATGAATTATCGGTTGCTTCCGGTGTTGGGCATTGACGGAGTCACCTAGTGCAG”: 12400 fluorescence intensity (a.u.). For “CCTCTCGGGCGCCTCTCCTCTCCATCATTCCTCCCACTGCCGGAGTCACCTAGTGCAG”, the binding signal is 9880 fluorescence intensity (a.u.). In the case of “AGTACTACTACTACTACATACAGCTGCCTTTGCTTAGCTCCGGAGTCACCTAGTGCAG”, the binding signal was 9580 fluorescence intensity (a.u.). Next, “GAGTAGGATGGGGTTTGATTTTGGGGTTCGTGGGGTCGAGCGGAGTCACCTAGTGCAG”: 17100 fluorescence intensity (a.u.); “ATGTCGGCGGCGGGCGGCGGCGGCGGCGTGGGGAAGGTGGCGGAGTCACCTAGTGCAG”: 9040 fluorescence intensity (a.u.). The result for “AAACTTGAAGAAATTTGACTTTAGCTAAAGTCAAAACATCCGGAGTCACCTAGTGCAG” reads 10600 fluorescence intensity (a.u.); that for “TGTTCTCTCCTGCCTCCACACTTTCTGGCACGGTACAAAACGGAGTCACCTAGTGCAG”, 8370 fluorescence intensity (a.u.); that for “TTCGTGTTTTGCTGGAGTTGGAGTTGCTGCATTGGGTTTACGGAGTCACCTAGTGCAG”, 10700 fluorescence intensity (a.u.).
